Potency and affinity values are given separately. Calls of active or inactive are those of the source.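 The calls were made as follows: active = falling luciferase signal whose fitted half-maximal concentration is at most twice the top tested dose; inconclusive = flat inhibition between 30 and 70% or a poor curve fit; inactive = the rest.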
Assay: off-target signal loss in HeLa-CEM21 co-culture – HeLa F-luc CTL cells, cherry-picked, counter-screen for HIV-1 Env fusion inhibitor project, dose response (AID 652040);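 also: 0% = median of neutral control wells and -100% = doxycycline 40 µg/mL wells; more negative values mean stronger loss of luciferase signal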
Settings: HeLa-F-luc CTL cells with CEM21, firefly luciferase counterscreen; series mostly up to 35 µM; activity change, negative = inhibition: at the top concentration

| SMILES | activity change, negative = inhibition |
| --- | --- |
| O=C(Nc1cc2c3c(c1)CC(=O)N3CCC2)c1ccc(Cl)cc1 | 31.3% (inactive) |
| CCCc1cc(C(=O)NCc2ccc(OC)cc2)no1 | 15.4% (inactive) |
| COc1ccc(/C(C)=N/NC(=O)c2cccc(S(=O)(=O)N3CCCC3)c2)c(O)c1 | 27.9% [at 8 µM] (inactive) |
| CC(=O)OC1c2ccccc2C(=O)N1c1ccccc1C (stereo not given) | 9.79% (inactive) |
| COCC(C)n1c(-c2ccc3c(c2)NC(=O)CO3)csc1=Nc1ccc(OC(F)F)cc1 (stereo not given) | 3.74% (inactive) |
| CCNc1ncnc2c1cnn2C1CCCO1 (stereo not given) | 21.7% (inactive) |
| CC1CCCN(C(=O)c2ccc(S(=O)(=O)N3CCC(c4nc5ccccc5s4)CC3)cc2)C1 (stereo not given) | 6.01% (inactive) |
| CC(C)OCCCn1c(=S)[nH]c2ccc(N3CCOCC3)cc2c1=O | -1.01% (inactive) |
| Cc1ccc(NC(=O)c2ccc(OCC3CCCO3)cc2)cc1Cl (stereo not given) | 114% (inactive) |
| Nc1nonc1C(=O)NCCNCc1c(OCc2ccccc2F)ccc2ccccc12 | 49.9% (inactive) |
| c1csc(-c2csc3ncnc(NCCCN4CCOCC4)c23)c1 | -9.92% (inactive) |
| Cc1oc(-c2ccccc2F)nc1CN1CCC(C(=O)NCCC2=CCCCC2)CC1 | -1.68% (inactive) |
| COc1ccc(CCNC(=O)COC(=O)c2cccn2C)cc1 | 16.6% (inactive) |
| Cc1nn(C)c(C)c1CN(C)S(=O)(=O)c1ccc2ccccc2c1 | -4.39% (inactive) |
| CCOc1ccc(C(=O)C2CCN(CC(=O)Nc3ccccc3N3CCOCC3)CC2)cc1 | -24.2% (inactive) |
| CC1(C)N=C(N)N=C(N)N1CCCCc1ccccc1 | -18.5% (inactive) |
| Nc1c(S(=O)(=O)c2ccccc2)cnc2c(-c3ccc(F)cc3)cnn12 | -1.17% (inactive) |
| O=C(Nc1ccc(CN2CCOCC2)cc1)c1ccc(-c2cccc(Cl)c2)o1 | 77.5% (inactive) |
| O=C(c1cccc(S(=O)(=O)N2CCN(c3ccccc3)CC2)c1)N1CCCC(C(F)(F)F)C1 (stereo not given) | 27.4% (inactive) |
| CCNC1CCC(Nc2ccnc3cc(Cl)ccc23)CC1 (stereo not given) | 62.5% (inactive) |
| COc1ccc2[nH]c3c(N4CCC(O)(c5cccc(C(F)(F)F)c5)CC4)ncnc3c2c1 | -52.1% (inactive) |
| Cc1cc(Nc2cccc(C(F)(F)F)c2)cc(=O)n1-c1cccc(C(F)(F)F)c1 | 18.8% (inactive) |
| O=C(c1cc(COc2cccc(C(F)(F)F)c2)on1)N1CCC(c2ccncc2)CC1 | 13.2% (inactive) |
| Cc1onc(-c2ccccc2)c1C(=O)NC(=S)NNC(=O)c1ccc(O)cc1 | -0.417% (inactive) |
| CC(Cl)=CCn1c(NCCc2ccccc2)nc2c1c(=O)n(C)c(=O)n2C | 14.4% (inactive) |

Reference: PubChem BioAssay AID652040 (Broad Institute, 2013)
